Laboratory results as given in PubChem BioAssay AID651956 (Broad Institute, 2012).
Measured potencies and affinities stand elsewhere. Results filed as inconclusive are left out.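 How the source made its calls: active means in every test run, a fitted half-maximal concentration for signal decrease at or below twice the highest tested concentration; inconclusive means runs disagree, flat 30 to 70% decrease, or poor fit; inactive means the rest.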

Experiment: miR-122 activators in hepatoma reporter cells, dose response, cell-based, Huh7 psiCHECK-miR122, Renilla luciferase, cherry-picked (AID 651956);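 further: Renilla luciferase from a miR-122 sensor reporter so lower signal means miR-122 activation; 0% = median neutral control wells and -100% = median positive control wells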
Settings: 48 h; series mostly up to 35 µM; activity change, negative = signal decrease: at the top concentration

Activity change, negative = signal decrease, inactive:
N#CCc1c(C#N)c(N)nc(N2CCN(S(=O)(=O)c3ccccc3)CC2)c1C#N 88.6%
O=C(CSc1nc2ccccc2s1)N1CCOCC1 -20.8%
O=C(Nc1ccccc1N1CCN(C(=O)c2ccc(Cl)cc2)CC1)c1cccnc1 -13%
Cc1cc2n(n1)C(c1cn(-c3ccccc3)nc1C)Nc1c(C)cccc1-2 (centres undefined) 51.5%
C/C=C/c1ccc([C@@H]2[C@@H](CO)N[C@@H]2CN(C(=O)C2CCCC2)C(C)C)cc1 72.6%
C[C@@H]1CN([C@@H](C)CO)C(=O)c2cccc(NC(=O)Nc3ccc4c(c3)OCO4)c2O[C@@H]1CN(C)Cc1ccc(Oc2ccccc2)cc1 -41.5%
O=C(Oc1c(CN2CCOCC2)cc(Cl)c2cccnc12)c1ccc(F)cc1 18.7%
CCNC(=O)C[C@@H]1CC[C@@H]2[C@@H](COc3ccc(NC(=O)c4ccccc4)cc3C(=O)N2C)O1 57.6%
CO[C@H]1CN(C)C(=O)c2cc(NC(C)=O)ccc2OC[C@@H](C)N(C(=O)CC2CC2)C[C@H]1C -10%
N#Cc1cccc(NC(=O)Nc2cccs2)c1 29%
O=C(Nc1ccc(CN2CCOCC2)cc1)c1ccc(-c2ccc(Cl)cc2Cl)o1 -3.51%
CC(C)C(=O)Nc1ccc2c(c1)C(=O)N(C)[C@@H]1CC[C@@H](CC(=O)N[C@H](C)c3ccccc3)O[C@@H]1CO2 -36.3%
CCCC(=O)Nc1ccc2c(c1)C(=O)N(C)[C@H]1CC[C@H](CC(=O)NCCN3CCCCC3)O[C@@H]1CO2 -37.7%
c1cnc(N2CCN(Cc3c[nH]c4ccccc34)CC2)nc1 -24.5%
O=C(C1CCOCC1)N1C[C@H]2[C@@H](c3ccccc31)[C@@H](CO)N2Cc1ccccc1 -21.2%
CC(=O)Nc1ccc2c(c1)C(=O)N(C)[C@H]1CC[C@H](CC(=O)Nc3ccccc3Cl)O[C@@H]1CO2 152%
Cc1nn(C)cc1NC(=O)C[C@H]1CC[C@H]2[C@H](COc3ccc(NC(=O)c4cccc(F)c4)cc3C(=O)N2C)O1 74.4%
O=C(Nc1ccc(F)cc1)N1C[C@@H]2[C@H](c3ccccc31)[C@H](CO)N2C(=O)Cc1ccccc1 -22.4%
CC(C)Oc1ccc(C(CCN)C2CCCCC2)cc1 (centres undefined) -110%
CCOC(=O)C1CN(S(=O)(=O)c2ccccc2)CCN1S(=O)(=O)c1ccccc1 (centres undefined) 19.2%
CN1C(=O)c2cc(NC(=O)c3cccs3)ccc2OC[C@@H]2O[C@@H](CC(=O)N3CCOCC3)CC[C@H]21 0.812%
COc1cc(Cl)cc(/C=N\NC(=O)c2ccc3c(c2)OCO3)c1O 42.6%
CCCC(=O)Nc1ccc2c(c1)C(=O)N(C)[C@@H]1CC[C@@H](CC(=O)NCC(F)(F)F)O[C@H]1CO2 38.3%
COc1ccc(CN2CCOC2=O)cc1OC 60.2%
CN1C(=O)c2cc(NC(=O)c3cccs3)ccc2OC[C@H]2O[C@@H](CC(=O)NCCN3CCCCC3)CC[C@@H]21 178%
C/C=C/c1ccc([C@@H]2[C@H](CO)N[C@H]2CN(CC(C)C)C(=O)c2ccccn2)cc1 80%
Cc1cccc(NC(=O)C[C@H]2CC[C@H]3[C@@H](COc4ccc(NC(=O)NC(C)C)cc4C(=O)N3C)O2)c1 -16.5%
CCC(=O)N(C)C[C@@H]1[C@@H](c2ccccc2)[C@H](CO)N1Cc1cccnc1 -36.5%
CCOc1cc(-c2nccc3cc(OC)c(OC)cc23)cc(OCC)c1OCC 39.5%
CO[C@@H]1CN(C)C(=O)c2cc(NC(=O)NC(C)C)ccc2OC[C@H](C)N(Cc2cncnc2)C[C@H]1C 40.5%
CNC(=O)C[C@H]1CC[C@H]2[C@@H](COc3ccc(NC(=O)C(C)C)cc3C(=O)N2C)O1 -10%
COCC(=O)Nc1ccc2c(c1)C(=O)N(C)[C@@H]1CC[C@H](CC(=O)NC3CCCC3)O[C@H]1CO2 124%
COc1ccc(-c2oc3ncnc(NCCCN4CCOCC4)c3c2-c2ccc(OC)cc2)cc1 -8.77%
CC(C)N(C[C@@H]1N[C@@H](CO)[C@@H]1c1ccccc1)S(=O)(=O)c1ccccc1 88.1%
Cc1ccccc1-c1nc(CN2CCCC(C(=O)NCCCN3CCOCC3)C2)c(C)o1 (centres undefined) -7.02%
C[C@@H]1CN([C@@H](C)CO)S(=O)(=O)c2ccc(C3=CCCC3)cc2O[C@@H]1CN(C)C(=O)c1ccc(F)cc1 -64.2%
CN(C)CCNc1nc2sc3c(c2c(=O)n1CCc1ccccc1)CCCCC3 70.4%
CN[C@H]1C[C@H]2c3[nH]c4ccc(-c5ccc(OC)cc5)cc4c3CCN2C(=O)[C@H]1[C@H](C)O -96.4%
COCC(=O)Nc1ccc2c(c1)C(=O)N(C)[C@@H]1CC[C@@H](CC(=O)NC3CCCC3)O[C@H]1CO2 156% [at 30 µM]
